Measured values published in the supplement of paper PMC8728848.
Shown is part of a subset that was picked to be rich in the strongest signals.

Key:
Assay in all cases: glycan array binding signal (z-score within array); higher = stronger binding
Settings in all cases: glycan notation: IUPAC condensed, linker removed
[1] = test system: Neu5Ac(a2-3)Gal(b1-3)[Neu5Ac(a2-6)]GalNAc
Method in brief: (§1)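 Negative Z-scores can be read as non-binding. The Z-score is calculated within each array and then averaged across arrays of one protein sequence at different concentrations or buffers and across linkers. Arrays, 3228 in all, were curated from the Consortium for Functional Glycomics database and kept only where the protein sequence was available.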

[2] = test system: Neu5Ac(a2-3)Gal(b1-3)GlcNAc(b1-3)Gal(b1-4)GlcNAc
Method in brief: as §1

[3] = test system: Neu5Ac(a2-3)Gal(b1-4)GlcNAc(b1-3)Gal(b1-4)GlcNAc(b1-3)Gal(b1-4)GlcNAc
Method in brief: as §1

[4] = test system: Neu5Ac(a2-3)Gal(b1-3)GlcNAc6S
Method in brief: as §1

[5] = test system: Neu5Ac(a2-3)Gal(b1-4)GlcNAc(b1-3)Gal
Method in brief: as §1

[6] = test system: Neu5Ac(a2-3)Gal(b1-3)GlcNAc(b1-6)GalNAc
Method in brief: as §1

[7] = test system: Neu5Ac(a2-3)Gal(b1-4)GlcNAc(b1-2)Man
Method in brief: as §1

[8] = test system: Neu5Ac(a2-3)Gal(b1-4)GlcNAc(b1-3)Gal(b1-4)[Fuc(a1-3)]GlcNAc
Method in brief: as §1

[9] = test system: Neu5Ac(a2-3)Gal(b1-4)GlcNAc(b1-6)GalNAc
Method in brief: as §1

[10] = test system: Neu5Ac(a2-3)Gal(b1-4)GlcNAc6S
Method in brief: as §1

[11] = test system: Neu5Ac(a2-3)Gal(b1-4)GlcNAc(b1-3)GalNAc
Method in brief: as §1

[12] = test system: Neu5Ac(a2-3)Gal(b1-3)GlcNAc(b1-4)Gal(b1-4)Glc
Method in brief: as §1

[13] = test system: Neu5Ac(a2-3)Gal(b1-4)GlcNAc(b1-2)Man(a1-3)[GlcNAc(b1-4)][Neu5Ac(a2-3)Gal(b1-4)GlcNAc(b1-2)Man(a1-6)]Man(b1-4)GlcNAc(b1-4)GlcNAc
Method in brief: as §1

[14] = test system: Neu5Ac(a2-3)Gal(b1-4)GlcNAc(b1-2)Man(a1-3)[Neu5Ac(a2-6)Gal(b1-4)GlcNAc(b1-2)Man(a1-6)]Man(b1-4)GlcNAc(b1-4)GlcNAc
Method in brief: as §1

[15] = test system: Neu5Ac(a2-3)Gal(b1-4)GlcNAc(b1-3)Gal(b1-4)GlcNAc(b1-2)Man(a1-3)[Neu5Ac(a2-3)Gal(b1-4)GlcNAc(b1-3)Gal(b1-4)GlcNAc(b1-2)Man(a1-6)]Man(b1-4)GlcNAc(b1-4)GlcNAc
Method in brief: as §1

[16] = test system: Neu5Ac(a2-3)Gal(b1-4)GlcNAc(b1-3)Gal(b1-4)GlcNAc(b1-3)Gal(b1-4)GlcNAc(b1-2)Man(a1-3)[Neu5Ac(a2-3)Gal(b1-4)GlcNAc(b1-3)Gal(b1-4)GlcNAc(b1-3)Gal(b1-4)GlcNAc(b1-2)Man(a1-6)]GalNAc
Method in brief: as §1

[17] = test system: Neu5Ac(a2-3)Gal(b1-4)GlcNAc(b1-3)Gal(b1-4)GlcNAc(b1-3)GalNAc
Method in brief: as §1

[18] = test system: Neu5Ac(a2-3)Gal(b1-4)GlcNAc(b1-6)[Gal(b1-3)]GalNAc
Method in brief: as §1

[19] = test system: Neu5Ac(a2-3)Gal(b1-3)[Fuc(a1-4)]GlcNAc
Method in brief: as §1

[20] = test system: Neu5Ac(a2-3)Gal(b1-4)GlcNAc(b1-2)Man(a1-3)[Neu5Ac(a2-3)Gal(b1-4)GlcNAc(b1-2)Man(a1-6)]Man(b1-4)GlcNAc(b1-4)[Fuc(a1-6)]GlcNAc
Method in brief: as §1

With MIC3-MAR1b (Eimeria tenella), B6VCV4 as the substance, how does the “glycan array binding signal (z-score)” value [1] read?
The value was -0.355.

Which “glycan array binding signal (z-score)” value [2] does the source give for BambL (Burhholderia ambifaria), Q0B4G1 here?
Its value is -0.316.

And the “glycan array binding signal (z-score)” value [3]?
The value was -0.313.

What does the source list for GspB (Streptococcus gordonii), Q939N5?
glycan array binding signal (z-score) [4]: -0.2; glycan array binding signal (z-score) [1]: 3.61

For Wza (Escherichia coli), P0A930, which “glycan array binding signal (z-score)” value [5] is on record?
The value was 2.81.

How did the “glycan array binding signal (z-score)” value [6] turn out when LcI (Legionella pneumophila) was run?
Its value is 3.77.

What about the “glycan array binding signal (z-score)” value [7] of the same substance?
Its value is 2.16.

And the “glycan array binding signal (z-score)” value [8]?
The value was -0.717.

What about the “glycan array binding signal (z-score)” value [9] of the same substance?
The value was 3.79.

What about the “glycan array binding signal (z-score)” value [10] of the same substance?
Its value is -0.956.

“SiiE (Salmonella typhimurium), A0A0H3NVH0” was tested. Which “glycan array binding signal (z-score)” value [2] did it give?
Its value is -0.888.

What about the “glycan array binding signal (z-score)” value [3] of the same substance?
Its value is -0.456.

What about the “glycan array binding signal (z-score)” value [11] of the same substance?
Its value is -1.98.

For Epa22, which “glycan array binding signal (z-score)” value [10] is on record?
Its value is 0.274.

Which results are given for “AgI/II Vhelical-GFP (Streptococcus mutans)”?
glycan array binding signal (z-score) [12]: -0.297; glycan array binding signal (z-score) [13]: 0.396; glycan array binding signal (z-score) [14]: -0.182; glycan array binding signal (z-score) [15]: 1.8; glycan array binding signal (z-score) [16]: -0.031; glycan array binding signal (z-score) [17]: 0.5; glycan array binding signal (z-score) [18]: -0.273

Actinohivin (Actinomycete K97) was tested. Which “glycan array binding signal (z-score)” value [4] did it give?
Its value is -0.191.

What about the “glycan array binding signal (z-score)” value [19] of the same substance?
Its value is -0.196.

“SpGH101 (Streptococcus pneumoniae), Q8DR60” was tested. Which “glycan array binding signal (z-score)” value [5] did it give?
The value was -0.209.

For AgI/IIC123-GFP (Streptococcus mutans), which “glycan array binding signal (z-score)” value [20] is on record?
The value was -0.442.
